The text below walks through data of PubChem BioAssay AID624169 (The Scripps Research Institute Molecular Screening Center, 2012).

Out of some 360,000 compounds screened, about 2,400 (0.67%) were called active.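 Rule for the calls: active = activation above a run cutoff, the mean activation of all tested compounds plus 3 SD (cut at about 14% in these data); inactive = the rest.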 Many of the other results were omitted from the sample, so actives are more common in it than they were.

For this assay, the target named is 5-hydroxytryptamine receptor 2A (Mus musculus) (UniProt P35363). The assay is described as follows: activation of mouse 5-HT2A receptor – cell-based, luminescence, primary screen (AID 624169).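 Note: 0% = plate median of compound wells and 100% = 30 µM serotonin.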 The following applies: CHO-K1 mHTR2A beta-arrestin complementation, at 7.6 µM, hits give high values, percent of 30 µM serotonin response.
Chain of 5-hydroxytryptamine receptor 2A (Mus musculus) (P35363 whole entry, looked up): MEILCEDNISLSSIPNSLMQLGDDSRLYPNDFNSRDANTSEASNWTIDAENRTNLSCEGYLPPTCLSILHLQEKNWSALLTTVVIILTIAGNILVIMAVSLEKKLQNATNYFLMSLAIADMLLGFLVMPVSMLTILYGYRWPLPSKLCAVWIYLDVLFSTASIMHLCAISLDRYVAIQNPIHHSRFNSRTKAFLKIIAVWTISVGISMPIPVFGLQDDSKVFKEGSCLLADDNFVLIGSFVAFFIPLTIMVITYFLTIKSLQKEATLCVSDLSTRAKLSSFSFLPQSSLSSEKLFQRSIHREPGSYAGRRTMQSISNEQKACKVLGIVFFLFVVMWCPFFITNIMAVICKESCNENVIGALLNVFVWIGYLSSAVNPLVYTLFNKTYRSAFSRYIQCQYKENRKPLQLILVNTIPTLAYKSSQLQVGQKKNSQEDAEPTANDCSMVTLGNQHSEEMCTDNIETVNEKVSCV
As for `O=C(c1cc2ccccc2o1)N1CCN(Cc2ccccc2)CC1`, the activation was -4.53% (inactive).
With `Cn1ncc2c(N3CCCCC3)nc(NCCCO)nc21`, the activation was 1.52% (inactive).
In the case of `COC(=O)c1cc(N2CCNCC2)nc2ccccc12`, the activation was 54.9% (active).
To `CCOC(=O)c1ccc(NC(=O)CCn2c(=O)oc3ccccc32)cc1` belongs -5.94% (inactive); to `O=C(NCc1ccco1)/C(=C/c1ccco1)NC(=O)c1ccccc1`, 2.71% (inactive); to `O=C(COC(=O)CCOc1ccccc1)Nc1cc(S(=O)(=O)N2CCCCC2)ccc1Cl`, 2.8% (inactive).
To `O=C(Nc1nnc([C@H]2C[C@H](O)[C@@H](CO)O2)s1)c1cccc(Cl)c1` belongs 5.77% (inactive).
On to `CC(C)c1cc(C(=O)O)on1`, for which the activation was 16.1% (active).
Regarding `COc1ccc(C2c3[nH]c4ccccc4c3C[C@H]3C(=O)N(CC(C)C)CC(=O)N23)c(OC)c1` (stereo not given in full), the activation was 26.6% (active).
`COC(=O)c1ccc2nc(-c3ccccc3)c(Cc3ccc(OC)cc3C)n2c1`: the activation was -0.62% (inactive).
To `CCOC(=O)N1CCN(C(=O)CN(C2CCCCC2)S(C)(=O)=O)CC1` belongs 7.43% (inactive); to `Cc1[nH]c2ccccc2c1CCN(Cc1cccs1)C(=S)NC(C)(C)C`, 24.1% (active).
For the compound `CC1(Cc2ccccc2C#N)C(=O)Nc2ccc(-c3ccc4[nH]ccc4c3)cc21` (stereo not given), the activation is -1.29% (inactive).
Take `CS(=O)(=O)c1ccc(Cl)c(NC(=O)COC(=O)c2cccc(S(=O)(=O)N3CCCC3)c2)c1`: the activation was -2.1% (inactive).
With `Cc1ccc2c(c1)NCC(C(=O)NC1CCC(C)CC1)O2` (stereo not given), the activation was 16.6% (active).
As for `O=Cc1cn(CCOc2ccc(F)cc2)c2ccccc12`, the activation was -3.3% (inactive).
To `Cc1ccc(C(=O)NC2CC(C)(C)NC(C)(C)C2)c(C)c1` belongs 3.41% (inactive); to `Cc1cccc(C)c1Cn1c(C)c(C(=O)NCc2cccc(Cl)c2)sc1=O`, 0.95% (inactive).
To `COc1ccc(N(C(=O)CNC(=O)c2ccco2)C(C(=O)NCC2CCCO2)c2ccccc2)cc1Cl` (stereo not given) belongs -3.88% (inactive).
Regarding `Cc1cc(C(=O)OCC(=O)N2c3ccccc3NC(=O)C2(C)C)c(C)n1-c1ccccc1`, the activation is 15.2% (active).
With `Cc1ccc(NC(=O)CN(C)Cc2ccc(F)cc2)c([N+](=O)[O-])c1`, the activation is 1.68% (inactive).
To `O=C(Cc1cccs1)NCc1cccc(C(F)(F)F)c1` belongs -6.31% (inactive).
In the case of `O=C(CSc1nncs1)NC1CCCc2ccccc21` (stereo not given), the activation is -0.06% (inactive).
Take `O=C(CSc1nnc(-c2ccncc2)o1)Nc1cccc(Cl)c1`: the activation is -0.76% (inactive).
Consider `Brc1cc(Br)c(Oc2cc(Br)c(Br)cc2Br)cc1Br`, for which the activation is 4.05% (inactive).
To `N#Cc1c(NC(=O)CCCl)sc2c1CCCCC2` belongs 20% (active).
For `C=C1C(=O)OC2C1CCC(C)=CCCC1(C)OC21` (stereo not given), the activation is 17.6% (active).
For `Cc1noc(C)c1S(=O)(=O)N(CC(=O)Nc1ccc2c(c1)OCCO2)c1ccc(C(C)C)cc1`, the activation is 18.8% (active).
To `Cc1ccc(NS(=O)(=O)c2cccs2)cc1S(=O)(=O)N1CCCCCC1` belongs -1.7% (inactive).
Take `Cn1c2c(c(=O)n(C)c1=O)C(c1cccc([N+](=O)[O-])c1)Nc1ccccc1O2` (stereo not given): the activation is -3.64% (inactive).
To `O=C(OCC(=O)N1CCN(C(=O)c2ccco2)CC1)c1c(Cl)cccc1Cl` belongs -3.04% (inactive); to `CC(=O)N1c2ccc(S(=O)(=O)N3CCC(C(=O)NC4CCCCC4C)CC3)cc2CC1C` (stereo not given), 15.7% (active).
Take `O=C(c1ccco1)N(Cc1nc2ccccc2c(=O)[nH]1)C1CCCC1`: the activation is 3.03% (inactive).
Turning to `COc1ccc(C(=O)OCC(=O)NC(=O)CCSc2ccccc2)cc1`, the activation is 1.32% (inactive).
Regarding `Cc1ccc(S(=O)(=O)N[C@H]2CCC[C@@H]2O)cc1`, the activation is 0.49% (inactive).
Regarding `COc1ccc(/C=N/NC(=O)C(C)N(c2ccc(OC)cc2)S(C)(=O)=O)cc1` (stereo not given), the activation is -1.2% (inactive).
With `CCC/C=C(\CCC)C(NC(=O)Cc1ccccc1)c1ccc(C(=O)OC)cc1` (stereo not given), the activation was -7.9% (inactive).
For the compound `Cc1ccc2nc(-c3ccncc3)cc(C(=O)Nc3ccc(OC(F)F)cc3)c2c1`, the activation is -2.82% (inactive).
With `COc1cccc(OC)c1C(=O)N1CCN(Cc2ccccc2F)CC1`, the activation is 2% (inactive).
`Cc1ccc2cc(CN(c3ccc(C)c(C)c3)S(C)(=O)=O)c(=O)[nH]c2c1`: the activation was -0.92% (inactive).
With `Cc1ccc(CN2CC(N3CCC(Cc4ccccc4)CC3)CS2(=O)=O)cc1` (stereo not given), the activation was -4.23% (inactive).
As to `Cc1ccccc1CSCC(=O)NC(=O)NC(C)(C)C`, the activation was 19.9% (active).
Take `CCn1c(SCC(=O)N2CCCC2=O)nc2ccccc21`: the activation is 15.3% (active).
On to `COCCN(CCOC)S(=O)(=O)NC[C@H]1O[C@@H](n2cnc3c(N)ncnc32)[C@H](O)[C@@H]1O`, for which the activation was 4.4% (inactive).
Turning to `O=C(Nc1cccc(Cc2ccccc2)c1)Nc1ccc2nc([C@@H]3O[C@H](CO)[C@@H](O)[C@H](O)[C@H]3O)[nH]c2c1`, the activation is -13% (inactive).
For the compound `C=CCn1c(CCNC(=O)c2cccs2)n[nH]c1=S`, the activation was 4% (inactive).
`N#CCSc1nn(-c2ccc(F)cc2)c(=S)s1`: the activation is 15.4% (active).
Turning to `CCOP(=O)(OCC)C(Nc1ccc([N+](=O)[O-])cc1)c1ccc(Cl)cc1` (stereo not given), the activation was -5.36% (inactive).
`Cc1cc(C(=O)OCC(=O)N2C(C)CCCC2C)c2ccccc2n1` (stereo not given): the activation is 5% (inactive).
For the compound `COc1nc(NC2CCCCC2)nc(N2CCCCCC2)n1`, the activation was -0.64% (inactive).
`Cc1oc2cc([N+](=O)[O-])c(O)c([N+](=O)[O-])c2c1C(=O)c1ccc(Br)cc1`: the activation was -3.12% (inactive).
To `Cc1ccc(C(=O)OCC(=O)N2CCCCCC2)cc1S(=O)(=O)N1CCOCC1` belongs 4.82% (inactive).
Consider `Cc1ccc(/C=C/C(=O)OCC(=O)NCc2ccc(Cl)cc2)o1`, for which the activation was -2.51% (inactive).
Regarding `CCCCn1c(N)c(N(CC(C)C)C(=O)CSc2ccc([N+](=O)[O-])cc2)c(=O)[nH]c1=O`, the activation is 20.3% (active).
For `O=c1oc(-c2ccco2)nc2sc3c(c12)CCCCC3`, the activation was -3.64% (inactive).
On to `COc1ccc(C(=O)c2c(C)oc3cc([N+](=O)[O-])c(O)c([N+](=O)[O-])c23)cc1`, for which the activation was -5.67% (inactive).
To `Cc1cc(NC(=O)/C=C/C(=O)N(CC(=O)NC2CCCC2)c2ccc(F)cc2)no1` belongs 5.36% (inactive).
For `C=C1c2c(Cl)ccc(O)c2C(O)=C2C(=O)[C@]3(O)C(O)=C(C(N)=O)C(=O)[C@@H](N(C)C)[C@@H]3[C@@H](O)C12` (stereo not given in full), the activation was -1.23% (inactive).
Turning to `O=S1(=O)CC(N2CCN(Cc3ccccc3F)CC2)CN1Cc1cn(Cc2ccccc2)nn1` (stereo not given), the activation was 0.73% (inactive).
`Cc1cc(OCCCC(=O)NCCN2C(=O)S/C(=C\c3cccnc3)C2=O)ccc1Cl`: the activation was 8.37% (inactive).
On to `COCc1cc(=O)oc2cc(NS(=O)(=O)c3ccc(C)cc3)ccc12`, for which the activation is 6.31% (inactive).
Regarding `O=C(c1cccs1)N1CCN(Cc2ccc3c(c2)OCO3)CC1`, the activation is 25.9% (active).
With `CCc1ccccc1NC(=O)CCOc1ccccc1`, the activation is 1.35% (inactive).
In the case of `Cc1cc(O)c(C2(O)C(=O)Nc3ccccc32)cc1C` (stereo not given), the activation is -4.53% (inactive).
In the case of `COCCCN1C(=O)c2ccc(C(=O)Nc3ccc(OC)cc3OC)cc2C1=O`, the activation is 12.7% (inactive).
Regarding `Cc1ccc(CN2CCN(/N=C/c3ccco3)CC2)c(C)c1`, the activation was -2.05% (inactive).
For `O=S(=O)(Nc1cccc(-c2ccc(N3CCOCC3)nn2)c1)c1ccc(Cl)c(Cl)c1`, the activation was -3.29% (inactive).
To `Nc1c(N(CCO)C(=O)C2CCCCC2)c(=O)[nH]c(=O)n1Cc1ccccc1` belongs -0.82% (inactive); to `COc1ccc(OCCCC(=O)OC(C)C(=O)Nc2ccccc2[N+](=O)[O-])cc1` (stereo not given), 9.6% (inactive).
With `CC[C@@H](C)[C@H](NC(=O)CCc1c(C)c2cc3c4c(oc3c(C)c2oc1=O)CCCC4)C(=O)O`, the activation was 6.8% (inactive).
With `CC1C(C)N(C(=O)CCl)c2ccccc2N1C(=O)CCl` (stereo not given), the activation is -1.04% (inactive).
To `C/C(=N\OCC(=O)Nc1ccc(Br)cc1)c1cccs1` belongs -2.57% (inactive); to `O=C(c1ccc2ccccc2n1)N1CCN(c2ccccc2Cl)CC1`, 7.25% (inactive); to `NC(=O)c1ccc(CN2CCC(Cc3ccccc3)CC2)cc1`, -5.52% (inactive).
For the compound `Cn1nnnc1-c1cc(Cl)cc(Cl)c1`, the activation is 2.61% (inactive).
On to `Cc1ccc(S(=O)(=O)NN=C2CC(C)(C)CC(=O)C2(C)C)cc1`, for which the activation is -0.12% (inactive).
Consider `N=C1c2ccccc2-c2ccccc21`, for which the activation was 3.53% (inactive).
To `COC(=O)[C@@]1(Cc2ccc(F)cc2)[C@H]2c3cc(C(=O)N(C)C)n(CCc4c[nH]c5ccc(OC)cc45)c3C[C@H]2CN1C(=O)c1ccccc1` belongs 19.8% (active).
Turning to `CCn1c(SCC(=O)N/N=C/c2ccccc2OCC(=O)O)nnc1-c1ccc(C(C)(C)C)cc1`, the activation was 6.89% (inactive).
For `CCOC(=O)[C@]12CCCC=C1N(Cc1ccc3c(c1)OCO3)C(=O)[C@H](CC(=O)NCc1cccs1)C2`, the activation was 23.4% (active).
As to `CCc1ccc(CN(C)C(=O)C2CCC(=O)N(Cc3cccc(OC)c3)C2)nc1` (stereo not given), the activation was 6.04% (inactive).
With `O=C(Nc1ccccc1C(=O)O)c1ccc(N2C(=O)C3CC=CCC3C2=O)cc1` (stereo not given), the activation is -7.43% (inactive).
In the case of `CCN(CC(=O)Nc1cccc(S(=O)(=O)N2CCCCC2)c1)Cc1ccccc1`, the activation was -11.3% (inactive).
On to `CCOC(=O)[C@]12CCCC=C1N(CCC1=CCCCC1)C(=O)[C@H](CC(=O)NCCCCc1ccccc1)C2`, for which the activation is 3.93% (inactive).
Consider `O=C(CCS(=O)(=O)c1cccc2nsnc12)N1CCN(c2ccccc2F)CC1`, for which the activation is 4.25% (inactive).
As to `COc1ccc(CN2CC(C(=O)NCCN3CCN(c4ccccc4F)CC3)CC2=O)cc1` (stereo not given), the activation was -3.29% (inactive).
To `O=C1C=C(c2cccc(Cl)c2)C[C@@H](c2ccc(F)cc2)C1` belongs -0.66% (inactive); to `CC(C)NS(=O)(=O)c1ccc(NC(=O)C2CCCCC2)cc1`, -5.58% (inactive); to `COc1ccc(-c2nc3cc([N+](=O)[O-])ccc3o2)cc1OC`, 15.3% (active).
To `O=C(NCc1ccccc1)c1ccc(CNc2c(N3CCCC3)c(=O)c2=O)cc1` belongs -2.51% (inactive).
To `O=C(NCc1ccco1)c1cccn2c(=O)c3c4c(sc3nc12)CCCC4` belongs 19.5% (active); to `CC(=O)NS(=O)(=O)c1ccc(NC(=O)C2C3C=CC(C3)C2C(=O)O)cc1` (stereo not given), 2.61% (inactive).
Consider `CC1(Cc2cccc(C#N)c2)C(=O)Nc2ccc(-c3cccc(C(F)(F)F)c3)cc21` (stereo not given), for which the activation is 16.7% (active).
To `Cc1ccc(OCc2nnc(NC(=O)OCC(C)C)s2)cc1` belongs -4.72% (inactive); to `COc1ccccc1NC(=O)c1ccc(N2CC3CC(C2)c2cccc(=O)n2C3)c(NC(=O)c2cccnc2)c1` (stereo not given), 3.35% (inactive).
